This is a sample that favours compounds with a hit; in the whole collection about 5.8% have one here.
KB-V1 cytotox: qHTS assay for MDR1-selective chemotherapeutics: Primary screen using the drug-selected MDR subline cells KB-V1; actives 3.4% (n = 400,000); AID 1347076, 2019; Potency, µM (titrated, usually from 46.1 µM), most hits filed as cytotoxic; KB-V1 MDR cells viability, CellTiter-Glo, 72 h; further: on the % scale 0 is the no-effect control and ±100 the full control effect; nearly all actives have a fitted effect of over 60% in size
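In this primary screen, KB-V1 cells overexpressing P-gp are incubated with library compounds (lowest to highest concentration) for 72 h at 37 degrees C before a luminescent ATP viability read.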
PINK1 expr mod: A Quantitative High throughput Screen to Identify Chemical Modulators of PINK1 Expression. PINK1 immunofluorescence, high-content cytometry, 24 h. Potency, µM (top dose mostly 76.6 µM), for the others: top-dose activation (PINK1 increase), usual class: activators. actives 0.2% (n = 410,000); active means well fitted activation curve with a large enough effect; inconclusive means small, poorly fitted or top-dose-only effect; cell line not stated here; further: % of control where 0% means no effect; nearly all actives have a fitted effect of over 65% in size
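PINK1 protein level read as immunofluorescence by microplate cytometer in a fixed, stained stable cell line after 24 h exposure to five compound concentrations, with CCCP as control.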
MCF10A rereplic: A quantitative high throughput screen for small molecules that induce DNA re-replication in MCF 10a normal breast cells; actives 2.9% (n = 350,000); MCF 10A DNA re-replication, Hoechst nuclear intensity, 48 h; AID 624296, 2012; Potency, µM (highest dose often 46.1 µM), for the others: top-dose activity, positive = re-replication, actives largely listed as activators; further: % of control where 0% means no effect; nearly all actives have a fitted effect of over 50% in size
ALOX12 inh: Primary qHTS assay for inhibitors of human arachidonate 12S-lipoxygenase (ALOX12): Round 2. purified 12hLO, xylenol orange hydroperoxide absorbance. AID 1671190, 2021. Polyunsaturated fatty acid lipoxygenase ALOX12 (Homo sapiens), P18054. Potency, µM (series often up to 108 µM), for the others: at the top dose activity change, negative = inhibition, usual class: inhibitors. actives 1.1% (n = 580,000); further: on the % scale 0 is the no-effect control and ±100 the full control effect
Target sequence (P18054 whole entry, looked up): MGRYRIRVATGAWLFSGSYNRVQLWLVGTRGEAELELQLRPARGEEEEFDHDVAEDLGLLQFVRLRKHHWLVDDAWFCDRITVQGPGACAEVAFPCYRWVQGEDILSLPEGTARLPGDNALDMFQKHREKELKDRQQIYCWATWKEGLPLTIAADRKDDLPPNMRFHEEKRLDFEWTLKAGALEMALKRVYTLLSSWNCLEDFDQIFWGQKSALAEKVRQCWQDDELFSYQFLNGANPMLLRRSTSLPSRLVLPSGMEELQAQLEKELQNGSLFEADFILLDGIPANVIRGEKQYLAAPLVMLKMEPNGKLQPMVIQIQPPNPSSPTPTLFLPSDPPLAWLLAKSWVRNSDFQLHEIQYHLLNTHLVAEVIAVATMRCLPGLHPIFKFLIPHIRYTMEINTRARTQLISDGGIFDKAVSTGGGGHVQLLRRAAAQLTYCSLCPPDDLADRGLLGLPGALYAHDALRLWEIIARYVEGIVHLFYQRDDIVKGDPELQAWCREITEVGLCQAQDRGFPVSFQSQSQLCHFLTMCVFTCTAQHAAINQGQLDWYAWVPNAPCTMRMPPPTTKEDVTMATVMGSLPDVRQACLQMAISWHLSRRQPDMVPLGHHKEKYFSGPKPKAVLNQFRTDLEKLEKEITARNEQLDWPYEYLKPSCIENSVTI
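Hydroperoxide product was detected by ferrous iron/xylenol orange as the 573 to 405 nm absorbance ratio. Arachidonic acid at 40 uM (final) was turned over for 30 min at room temperature by 150 nM human 12hLO, pH 7.0 Hepes buffer, after 15 min compound preincubation.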
SW480 rereplic: A quantitative high throughput screen for small molecules that induce DNA re-replication in SW480 colon adenocarcinoma cells; SW480 DNA re-replication, Hoechst DNA content imaging, 48 h; Potency, µM (doses to about 46.1 µM), inactives show at the highest dose re-replication activation, actives largely listed as activators; actives 1.8% (n = 340,000); AID 624297, 2012; further: % of control where 0% means no effect; nearly all actives have a fitted effect of over 55% in size
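Image-based read-out: total Hoechst fluorescence of nuclei (405 nm excitation, 500-530 nm emission), with hits raising the fraction of high-intensity nuclei. SW480 colon cells incubated 48 hr with compounds at 37 C.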
KB-3-1 tox: qHTS assay for MDR1-selective chemotherapeutics: Primary screen using the parental adenocarcinoma cell KB-3-1 | actives 1.4% (n = 400,000) | KB-3-1 viability, CellTiter-Glo ATP luminescence, 72 h | Potency, µM (top dose mostly 46.1 µM), hits mostly cytotoxic; further: on the % scale 0 is the no-effect control and ±100 the full control effect; nearly all actives have a fitted effect of over 60% in size
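Here the drug-naive KB-3-1 line serves as comparator for MDR sub-line selectivity; cells received compound titrations, 72 h at 37 °C, then CellTiter-Glo readout.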
Numbers without * were called inactive; i = inactive; ? = inconclusive; / = not tested or not shown; [ ] = another dose, or the depositor's remark. Unless noted, the call rests on the fitted dose curve; in most records, active means well fitted curve in the direction sought with a large enough effect; inconclusive means small, poorly fitted or top-dose-only effect, or another doubt; inactive means no such curve, though single readings can be large; an effect the other way counts as inactive or inconclusive. Potency means the concentration at half of the fitted maximal effect.

SMILES	KB-V1 cytotox	PINK1 expr mod	MCF10A rereplic	ALOX12 inh	SW480 rereplic	KB-3-1 tox
O=C(NCCc1ccccc1)C12CC3CC(CC(C3)C1)C2	/	/	/	-22.6%	/	/
NC(=O)c1ccc(CNC(=O)c2nccnc2N)cc1	/	/	/	2.6%	/	/
COc1cccc(C2=NN(C(=O)c3ccccc3)C(O)(C(F)(F)F)C2)c1 (stereo unspecified)	i	-0.4%	?	-15.5%	-3.5%	i
C=CCNc1nc(N)c(C(=C(C#N)C#N)c2ccc(Br)cc2)s1	18.4µM*	9.5%	?	?	20.6µM*	?
Cc1nc(N)nc(Nc2ccc(C#N)cc2)c1Br	i	-1.5%	-3.4%	1.3%	116.4%	i
O=C(c1ccccc1O)N1N=C(c2ccccc2)CC1(O)C(F)(F)F (stereo unspecified)	i	19.5%	20.6µM*	-1.6%	?	i
Cc1cc(C)c2c(N)c(C(=O)Nc3ccccc3Cl)sc2n1	i	9.5%	11.6µM*	8.4%	?	i
COc1ccc(CN2[C@@H](CC(C)=O)c3ccc(/C=C/C(C)=O)cc3S2(=O)=O)cc1	?	-0.7%	?	-0.2%	?	?
Cc1nnc(SCCn2c(N3CCC(C)CC3)nc3c2c(=O)n(C)c(=O)n3C)s1	11.6µM*	-2.0%[38.3 µM]	14.2%	-10.7%	-9.6%	?
COc1ccc(Cl)cc1NC(=O)COc1ccccc1F	/	/	/	13.3%	/	/
O=C(Nc1nccs1)C1CCN(S(=O)(=O)c2cccs2)CC1	i	-0.2%	0.9%	3.4%	-1.3%	i
Cc1ccsc1CN(Cc1ccc(CN(C)S(C)(=O)=O)o1)CC(C)C	/	/	/	37.0%	/	/
N#Cc1c(N)n(-c2ccc(C(=O)O)cc2)c2nc3ccccc3nc12	i	0.7%	18.4µM*	?	?	i
Cc1ccc(NC(=O)c2ccc(NC(=O)c3ccccc3)cc2)cc1C	18.4µM*	?	24.1%	-8.6%	?	23.1µM*
Cc1nn2c(N3CCN(C)CC3)cc(C(C)(C)C)nc2c1-c1ccccc1	?	-1.6%	?	?	?	?
COc1ccc(C(=O)NC(=S)NNC(=O)c2cccc(C)c2)cc1	i	5.8%	22.2%	?	?	i
Cc1ccc(C)c(OCC(=O)NC2CCCCCC2)c1	13µM*	6.4%	?	5.2%	0.0%	i
CCN1CCN(CCNC(=O)CSc2ncnc3c2sc2cccc(F)c23)CC1	/	/	/	10.5%	/	/
COc1ccc(-c2cnn3c4c(c(C)nc23)CCN4C(C)C)cc1OC	2.06µM*	22.9%[38.3 µM]	?	-14.6%	?	i
Cc1cccc(C)c1OCCCCn1c(C2CC(=O)N(c3ccc(F)cc3)C2)nc2ccccc21 (stereo unspecified)	i	0.4%	/	31.6µM*	/	i
COc1ccc([C@@H]2C[C@H]3CN(c4ccccc4)C(=O)[C@]34CCCN24)c(OC)c1OC	i	1.6%	-2.6%	8.9%	-14.2%	i
O=C(Nc1cc(=O)[nH]c(=O)[nH]1)c1cccc(C(F)(F)F)c1	i	3.5%	-2.3%	0.0%	2.3%	i
Cc1ccc(C)c(Oc2cc(NC(=O)CCCn3nc(C)c([N+](=O)[O-])c3C)cc([N+](=O)[O-])c2)c1	10.3µM*	44.7µM*	?	-8.0%	?	?
O=C1C(Nc2ccccc2)=C/C(=N/S(=O)(=O)c2cccs2)c2ccccc21	?	-0.7%	3.26µM*	/	5.8µM*	?
CCOc1cccc(-c2nn(-c3ccccc3)cc2/C=C(/C#N)C(=O)NCCCn2ccnc2)c1	?	-2.7%	20.6µM*	-16.2%	?	i
SMILES	KB-V1 cytotox	PINK1 expr mod	MCF10A rereplic	ALOX12 inh	SW480 rereplic	KB-3-1 tox
NNc1cc(Cl)c(Cl)cc1[N+](=O)[O-]	/	/	/	99.3%	/	/
Cc1ccccc1N1CCN(C(=S)c2ccc([N+](=O)[O-])cc2)CC1	16.4µM*	-0.4%	8.5%	-19.3%	-0.8%	i
CC(C)=CCOc1ccc([C@@H]2COc3c(ccc4c3C=CC(C)(C)O4)C2)c(O)c1	?	?	20.6µM*	-14.4%	-11.4%	?
Cc1ccc(-c2nc(CSCC(=O)Nc3cc(C)on3)c(C)o2)cc1	23.1µM*	2.6%	0.7%	6.3%[57.4 µM]	-12.9%	i
CC(C)Oc1nnc(SCC(=O)Nc2ccccc2Cl)s1	/	/	/	-33.2%	/	/
COc1ccc(CCn2c(=N)c(C(=O)NCC3CCCO3)cc3c(=O)n4cccc(C)c4nc32)cc1 (stereo unspecified)	?	0.8%	2.91µM*	?	5.8µM*	?
Cc1nc(NC(=O)C2CC(=O)N(Cc3ccccn3)C2)sc1C (stereo unspecified)	/	/	/	26.3%	/	/
COCCNc1nc2c(c(=O)n(C)c(=O)n2C)n1Cc1cccc2ccccc12	/	/	/	4.3%	/	/
CCOC(=O)CN1C(=O)/C(=C/c2c(F)cccc2Cl)Oc2ccccc21	i	0.5%	20.6µM*	-9.4%	?	?
O=C1N(c2ccccc2)C[C@@H]2C[C@@H](c3cccs3)N3CCC[C@@]123	i	3.3%	5.8µM*	?	21.0%	i
Cc1ccc(N2CCOCC2)c2c1C(=O)c1ccccc1C2=O	14.6µM*	-1.6%	?	-5.8%	9.0%	i
CC1CCCN(S(=O)(=O)c2ccc(-c3nc(C#N)c(NCCCN(C)C)o3)cc2)C1 (stereo unspecified)	/	/	/	-8.1%	/	/
CC1(C)CC(N2CCCCC2)=CC(=[N+]2CCCCC2)C1	i	?	24.3%	?	-9.0%	5.8µM*
CNC(=S)NNC(=O)CSCc1ccccc1	/	/	/	-10.7%	/	/
CCOC(=O)Cc1csc(SCC(=O)N2CCN(c3ccc(OC)cc3)CC2)n1	20.6µM*	17.8%[38.3 µM]	5.1%	-9.1%	-3.9%	i
O=C(Nc1cccc(-c2cnc3ccccc3n2)c1)c1ccccc1	i	10.9%[38.3 µM]	0.7%	-18.6%	2.8%	i
Cc1ccc(OCC(O)Cn2c(=N)n(CCN3CCCCC3)c3ccccc32)cc1 (stereo unspecified)	23.1µM*	-5.0%	?	-8.1%	?	20.6µM*
Cc1ccc2nnc(Cl)n2n1	i	-1.4%	-0.7%	4.1%	-1.0%	i
Cn1c(=O)c2c(ncn2Cc2ccc(Cl)cc2Cl)n(C)c1=O	/	/	/	-7.6%	/	/
Cc1ccc(SC(C)C(=O)Nc2ccc(F)cc2F)cc1 (stereo unspecified)	/	/	/	4.8%	/	/

Screening results as filed in PubChem.
